{"source": "paper PMC7819943", "about": "“Rice protein-binding microarrays: a tool to detect cis-acting elements near promoter regions in rice”", "note": "In all, about 68,000 sequences were measured (“fluorescence intensity (a.u.)”: median about 9,100, highest 2% from about 16,000 on). This excerpt belongs to a sample that is enriched for the highest values.", "data": [{"molecular_target": "OsWRKY34 (Oryza sativa, UniProt Q0JBA9 1-250)", "sequence (Q0JBA9 entry or part of it)": "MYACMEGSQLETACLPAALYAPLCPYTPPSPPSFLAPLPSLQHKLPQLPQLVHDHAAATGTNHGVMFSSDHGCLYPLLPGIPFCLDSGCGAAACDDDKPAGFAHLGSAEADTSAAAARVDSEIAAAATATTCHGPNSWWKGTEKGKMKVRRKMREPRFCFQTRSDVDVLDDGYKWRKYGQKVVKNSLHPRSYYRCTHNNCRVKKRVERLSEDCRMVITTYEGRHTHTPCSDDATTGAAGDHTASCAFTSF", "assay": "protein-binding microarray (RPBM); PBS, 2% BSA, 51.3 ng/ul salmon testes DNA, 50 uM zinc acetate, 200 nM TF, 25 C, 1 h; high values mean tight binding", "details": "protein: recombinant; tags: N-terminal polyhistidine and DsRed monomer fusion (pET32a); label: CyDye5-dUTP incorporated in the synthesized complementary strand; 3' TTTTT single-stranded linker to array surface; dsDNA, one strand shown", "outline": "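Binding signal is defined as the fluorescence intensity of each feature in arbitrary units, read on an Axon 4000B scanner. Transcription factors with N-terminal polyhistidine and DsRed fusions came from E. coli BL21-CodonPlus and were purified on Ni–NTA. They were incubated at 200 nM for 1 h at 25 °C on a custom Agilent array that had been made double-stranded with Cy5-dUTP, with 50 µM zinc acetate present, and the array was washed.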", "values": [{"sequence": "CCTGATCGCCTCCTCCGCCACCGCCGTGTTCGATTCGTCTCGGAGTCACCTAGTGCAG", "binding signal": "9670 fluorescence intensity (a.u.)"}, {"sequence": "AAACCAACCCCACCCAACCCACGCGAGAACCGTGGACCACCGGAGTCACCTAGTGCAG", "binding signal": "9500 fluorescence intensity (a.u.)"}, {"sequence": "ATTTTCGTGTTATTTTTGGTTCTGGTTGATTGATCGATTTCGGAGTCACCTAGTGCAG", "binding signal": "12900 fluorescence intensity (a.u.)"}, {"sequence": "ATATATATATATATATATATATATATATAGAGCGCGCACTCGGAGTCACCTAGTGCAG", "binding signal": "21200 fluorescence intensity (a.u.)"}, {"sequence": "CTCCATCTCGCATCTTCTCTTTCTCTTTCTCTTTCTCTTTCGGAGTCACCTAGTGCAG", "binding signal": "13300 fluorescence intensity (a.u.)"}, {"sequence": "CACAACTTTTCGTTTTTTATATTTGCACAAATTTTTTAATCGGAGTCACCTAGTGCAG", "binding signal": "8650 fluorescence intensity (a.u.)"}, {"sequence": "TTGGCTCGAGGCGGGGCTGGTTGGTTGGTTGGTTTGGTGGCGGAGTCACCTAGTGCAG", "binding signal": "14600 fluorescence intensity (a.u.)"}, {"sequence": "AGGAGGGCGGGGTCGTCGTCGTCCGGGGTGGTGGTGGCCGCGGAGTCACCTAGTGCAG", "binding signal": "17000 fluorescence intensity (a.u.)"}, {"sequence": "AACCCACCTCTTTCGTTTTCCGCGCGTACGCTTTTCAAACCGGAGTCACCTAGTGCAG", "binding signal": "8710 fluorescence intensity (a.u.)"}, {"sequence": "ATTTAATTTCACCTACTACTACTACTATTCTTCTTATTAACGGAGTCACCTAGTGCAG", "binding signal": "9430 fluorescence intensity (a.u.)"}, {"sequence": "AAACGCTGTGGTGGGTGGTGGTGCGGATGGGGAGGTGTGGCGGAGTCACCTAGTGCAG", "binding signal": "14100 fluorescence intensity (a.u.)"}, {"sequence": "AGCGTTGACCATACTTAAATCACAGTTTTCTTTTCTTTTTCGGAGTCACCTAGTGCAG", "binding signal": "21800 fluorescence intensity (a.u.)"}, {"sequence": "GTCATTGGTGGTTTATATTGTTTGGCTTTTTTCCGGATTACGGAGTCACCTAGTGCAG", "binding signal": "18500 fluorescence intensity (a.u.)"}, {"sequence": "GAACAGCTCAGCTCACCGCATCCTTTGACTTTTTAACCAGCGGAGTCACCTAGTGCAG", "binding signal": "18100 fluorescence intensity (a.u.)"}, {"sequence": "TTTGTTTGGTAAAATTTTTGGTGGGGATTGGAGTTGGAAACGGAGTCACCTAGTGCAG", "binding signal": "9440 fluorescence intensity (a.u.)"}, {"sequence": "CCCACACTTCTCCCGTTCTCCTGGAGGAAGACGACACCCACGGAGTCACCTAGTGCAG", "binding signal": "8150 fluorescence intensity (a.u.)"}, {"sequence": "AGATAGTGGTGGTGGTCTGTGCATCGTTGACTTGATCATGCGGAGTCACCTAGTGCAG", "binding signal": "10900 fluorescence intensity (a.u.)"}, {"sequence": "TCTGAAGATGAGAGAGAGCTCACAGTTTATGGTTTTTGTACGGAGTCACCTAGTGCAG", "binding signal": "8830 fluorescence intensity (a.u.)"}, {"sequence": "GTGTTAGGTGCTGAGATTTTTGTACTTGCTTTATTATTTTCGGAGTCACCTAGTGCAG", "binding signal": "8860 fluorescence intensity (a.u.)"}, {"sequence": "TGTTTTGGACTTTTTGGTCAACGGCCCATCAAAGCAAGCCCGGAGTCACCTAGTGCAG", "binding signal": "13000 fluorescence intensity (a.u.)"}, {"sequence": "CGCGAGACAATCTAGCCGTTCTTCATTTTTTTCGCTTTCCCGGAGTCACCTAGTGCAG", "binding signal": "9240 fluorescence intensity (a.u.)"}, {"sequence": "GTTGTTTGGTTGCGTGAGGAGAGGAGGAGGAGGAGGAGGACGGAGTCACCTAGTGCAG", "binding signal": "8200 fluorescence intensity (a.u.)"}, {"sequence": "CAGTGCGTATTTGCAATATATATATATAGGAAAGTTTCTTCGGAGTCACCTAGTGCAG", "binding signal": "9390 fluorescence intensity (a.u.)"}, {"sequence": "AGTCCATCTAATTCGGCTGCACTCTTTTTCCCCTGTGAAGCGGAGTCACCTAGTGCAG", "binding signal": "8530 fluorescence intensity (a.u.)"}, {"sequence": "GATTAGAATCCGGGTGGGCTGTTTCCACCACAAGAAACTACGGAGTCACCTAGTGCAG", "binding signal": "8990 fluorescence intensity (a.u.)"}, {"sequence": "GGAGCATGTTCAACCATTCATTGTTTTCTCTATTGCATAACGGAGTCACCTAGTGCAG", "binding signal": "8070 fluorescence intensity (a.u.)"}, {"sequence": "CATATCTAACTTTTGACCATCCGTTTTATTTAAAAAAATACGGAGTCACCTAGTGCAG", "binding signal": "8310 fluorescence intensity (a.u.)"}, {"sequence": "AGCCAGTTTTCTCCACCCTCGTTTTCCGCGCACATGTTTTCGGAGTCACCTAGTGCAG", "binding signal": "17600 fluorescence intensity (a.u.)"}, {"sequence": "GCTTTTTTTTTTTCTTTCTTTCTTTTTCCCCTTCGGCTTCCGGAGTCACCTAGTGCAG", "binding signal": "12500 fluorescence intensity (a.u.)"}, {"sequence": "CTTTGCTTGGTTGCTTGTGTTGTGTGCTGTGCTGTGCAGTCGGAGTCACCTAGTGCAG", "binding signal": "8220 fluorescence intensity (a.u.)"}, {"sequence": "CTTACTACCTCCGTATTTTAGTGTATGATGCCGTTGACTTCGGAGTCACCTAGTGCAG", "binding signal": "14500 fluorescence intensity (a.u.)"}, {"sequence": "TCGTGCGTGCGTGAGGGAGGTCGTGGTGGTGGTGGTGGTGCGGAGTCACCTAGTGCAG", "binding signal": "9020 fluorescence intensity (a.u.)"}, {"sequence": "CATTAATTCCAACATATAGTACTCCGCCATTTTGACTCGCCGGAGTCACCTAGTGCAG", "binding signal": "8640 fluorescence intensity (a.u.)"}, {"sequence": "TCGTCCGCTGCAGCCGCTCGCTAGCTAGTAGCTATAGCTACGGAGTCACCTAGTGCAG", "binding signal": "8160 fluorescence intensity (a.u.)"}, {"sequence": "ATTCCTATATTTTTCCTATGTTTTGTAATCCTCTGTTTTACGGAGTCACCTAGTGCAG", "binding signal": "12600 fluorescence intensity (a.u.)"}, {"sequence": "GGATACGGCACCTTTGCGAGCTGCGTCGACCGCTCCGCCGCGGAGTCACCTAGTGCAG", "binding signal": "9650 fluorescence intensity (a.u.)"}, {"sequence": "GCCAGACCGCCACCGTCCGTTTCCACAACCGTGCCAGTGCCGGAGTCACCTAGTGCAG", "binding signal": "10700 fluorescence intensity (a.u.)"}, {"sequence": "TGTCACAGTGTTTTGTTTGTGTTTTTGACCTTGCTTTCCTCGGAGTCACCTAGTGCAG", "binding signal": "16800 fluorescence intensity (a.u.)"}, {"sequence": "CGCCTCGACGGGTTTGGATCTCGGGGTGGGATTAGAGGGGCGGAGTCACCTAGTGCAG", "binding signal": "12900 fluorescence intensity (a.u.)"}, {"sequence": "CCCTCCGTTTCAAAATGTTTGACACCGTTGACTTTTTAGCCGGAGTCACCTAGTGCAG", "binding signal": "28700 fluorescence intensity (a.u.)"}, {"sequence": "AACCACCTGAATTTCGTCGAATTTTACCAATTCTGCTGAACGGAGTCACCTAGTGCAG", "binding signal": "9120 fluorescence intensity (a.u.)"}, {"sequence": "CGTCGCCGCCGCCGGCGTCTTCTCCACCTCCTCCGCGCCGCGGAGTCACCTAGTGCAG", "binding signal": "8030 fluorescence intensity (a.u.)"}, {"sequence": "AGCACCTACGGCGGCGTCTTCTCCTACTGCCTACCGCCGACGGAGTCACCTAGTGCAG", "binding signal": "9000 fluorescence intensity (a.u.)"}]}]}
